According to PubChem BioAssay (NCATS):
Records with an inconclusive call do not appear. Activity calls are given as the source filed them. Unless noted, the call rests on the fitted dose curve; in most records, active means well fitted curve in the direction sought with a large enough effect; inconclusive means small, poorly fitted or top-dose-only effect, or another doubt; inactive means no such curve, though single readings can be large; an effect the other way counts as inactive or inconclusive.

Key:
[1] = Cell Viability - HepG2 (AID 433; calls by dose curve;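 further: potency means the concentration at half of the fitted maximal effect; cells exposed to compound for 40 hours; potency for ATP loss meaning cytotoxicity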); conditions: qHTS
How it was run: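 HepG2 cells, 1500 per well, treated 40 hr at 37 °C in complete medium; viability from intracellular ATP by CellTiter-Glo luminescence. Normalized to DMSO and 100 uM tamoxifen; AC50 from Hill fit of qHTS concentration-response.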

[2] = molecular target: Cytochrome P450 3A4 (Homo sapiens) (UniProt P08684); test: qHTS Assay for Inhibitors and Substrates of Cytochrome P450 3A4 (AID 884); conditions: recombinant CYP3A4, Luciferin-PPXE luminescence; series mostly up to 57.1 µM; further: nearly all actives have a fitted effect of over 50% in size
How it was run: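 Luminescent readout of luciferin produced by CYP3A4 (20 nM) dealkylation of Luciferin-PPXE, 25 uM (its KM). NADPH-driven reaction ran 60 min at RT after 10 min compound preincubation; data scaled to 57 uM ketoconazole as 100% inhibition.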

[3] = Cell Viability - LYMP2-001 (AID 921); conditions: LYMP2-001 lymphoblastoid cell viability; series mostly up to 92.2 µM; further: nearly all actives have a fitted effect of over 70% in size; further: potency means the concentration at half of the fitted maximal effect
How it was run: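 Human lymphoblastoid LYMP2-001 cells, 2500 per well, in complete medium, treated 24 h at 37 C. Viability from cellular ATP by CellTiter-Glo luminescence; AC50 from Hill-equation fits of qHTS concentration-response.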

[4] = MultiTox-Fluor Cytotoxicity Assay - LYMP1-001 - Live Cells (AID 947); conditions: LYMP1-001 lymphoblastoid cells, live-cell protease fluorescence viability; series mostly up to 92.2 µM; further: potency means the concentration at half of the fitted maximal effect
[5] = MultiTox-Fluor Cytotoxicity Assay - LYMP1-003 - Dead Cells (AID 961); conditions: LYMP1-003 lymphoblastoid cells, dead-cell protease fluorescence; series mostly up to 92.2 µM;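 further: cells exposed to compound for 16 h at 37 °C; nearly all actives have a fitted effect of over 70% in size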; further: potency means the concentration at half of the fitted maximal effect
How it was run: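 Acute toxicity is scored as increased dead-cell protease activity in human lymphoblastoid LYMP1-003 cells after 16 h compound exposure in complete culture medium. Activity is normalized to DMSO basal and 15 uM tetraoctylammonium bromide as full response.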

[6] = Cell Viability - LYMP2-005 (AID 967); conditions: LYMP2-005 lymphoblastoid cell viability; series mostly up to 92.2 µM; further: potency means the concentration at half of the fitted maximal effect
How it was run: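 Human lymphoblastoid LYMP2-005 cells, 2,500 per well in complete medium, rested 5 h at 37C then compound-treated 24 h at 37C. Intracellular ATP read by CellTiter-Glo luminescence after 30 min at room temperature; AC50 from Hill-equation fits of concentration-response data.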

[7] = Cell Viability - LYMP2-009 (AID 968); conditions: LYMP2-009 lymphoblastoid cell viability; series mostly up to 92.2 µM; further: nearly all actives have a fitted effect of over 55% in size; further: potency means the concentration at half of the fitted maximal effect
[8] = Cell Viability - LYMP2-011 (AID 969); conditions: LYMP2-011 lymphoblastoid cells viability; series mostly up to 92.2 µM;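 further: cells exposed to compound for 24 hours; nearly all actives have a fitted effect of over 60% in size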; further: potency means the concentration at half of the fitted maximal effect
How it was run: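 Luminescent ATP read-out (CellTiter-Glo, 30 min RT) after 24 hr compound exposure at 37 C in human lymphoblastoid cells, 2500 cells/well. Decreasing ATP indicates cytotoxicity; AC50 from standard Hill fit.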

[9] = Cell Viability - LYMP2-021 (AID 974); conditions: LYMP2-021 lymphoblastoid cells viability; series mostly up to 92.2 µM;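 further: compound exposure lasts 24 hours at 37 °C; nearly all actives have a fitted effect of over 55% in size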; further: potency means the concentration at half of the fitted maximal effect
How it was run: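 ATP luminescence (CellTiter-Glo, 30 min RT) after 24 h compound exposure at 37 C; 2500 human lymphoblastoid cells/well, 5 h settle beforehand. Cytotoxicity = concentration-dependent ATP drop, AC50 by Hill fit.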

[10] = Cell Viability - LYMP2-025 (AID 976); conditions: LYMP2-025 lymphoblastoid cell viability; series mostly up to 92.2 µM; further: potency means the concentration at half of the fitted maximal effect
How it was run: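 CellTiter-Glo luminescence (cellular ATP) after 24 h compound exposure at 37 C; LYMP2-025 human lymphoblastoid cells, 2500/well, complete medium. Tetraoctylammonium bromide positive control. AC50 by Hill equation fit of qHTS concentration-response.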

[11] = Cell Viability - LYMP2-002 (AID 977); conditions: LYMP2-002 lymphoblastoid cell viability, qHTS; series mostly up to 92.2 µM; further: potency means the concentration at half of the fitted maximal effect
How it was run: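 In this qHTS viability screen, 2500 human lymphoblastoid cells per well receive compound for 24 hr at 37 C, and luciferase-based ATP luminescence gives the viability signal. Tetraoctylammonium bromide serves as positive control.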

[12] = Cell Viability - LYMP2-006 (AID 978); conditions: LYMP2-006 lymphoblastoid cell viability, qHTS; series mostly up to 92.2 µM;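 further: cells exposed to compound for 24 hours; nearly all actives have a fitted effect of over 60% in size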; further: potency means the concentration at half of the fitted maximal effect
How it was run: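 Human lymphoblastoid cells (LYMP2-006), 2500/well in complete medium, were treated with compound for 24 hr at 37 C. Cellular ATP was read by CellTiter-Glo luminescence after 30 min, and AC50 values came from Hill-equation fits of concentration-response data.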

[13] = Cell Viability - LYMP2-007 (AID 979); conditions: LYMP2-007 lymphoblastoid cell viability; series mostly up to 92.2 µM;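 further: cells exposed to compound for 24 h before reading; nearly all actives have a fitted effect of over 60% in size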; further: potency means the concentration at half of the fitted maximal effect
How it was run: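 qHTS cytotoxicity: 2500 cells/well, 5 hr 37 C settle, compound 24 hr 37 C, CellTiter-Glo 30 min RT, luminescence. Decrease in ATP = toxicity. AC50 by standard Hill equation; tetraoctylammonium bromide positive control.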

[14] = Cell Viability - LYMP2-010 (AID 981); conditions: LYMP2-010 lymphoblastoid cell viability, qHTS; series mostly up to 92.2 µM;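 further: cells exposed to compound for 24 hours at 37 °C; nearly all actives have a fitted effect of over 55% in size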; further: potency means the concentration at half of the fitted maximal effect
How it was run: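 qHTS cytotoxicity, 1536-well: 2500 cells/well, 5 hr settle, 24 hr compound at 37 C, CellTiter-Glo 30 min RT, luminescence read. Decrease in ATP = toxicity; AC50 via standard Hill equation. Positive control tetraoctylammonium bromide.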

[15] = Cell Viability - LYMP2-012 (AID 982); conditions: LYMP2-012 lymphoblastoid cell viability qHTS; series mostly up to 92.2 µM;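 further: cellular ATP by luciferase luminescence where a drop means cytotoxicity; cells exposed to compound for one day before reading; nearly all actives have a fitted effect of over 55% in size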; further: potency means the concentration at half of the fitted maximal effect
[16] = Cell Viability - LYMP2-020 (AID 986); conditions: series mostly up to 92.2 µM; further: nearly all actives have a fitted effect of over 55% in size; further: potency means the concentration at half of the fitted maximal effect
How it was run: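 qHTS, 2500 cells/well; 5 hr then 24 hr compound exposure, 37 C; CellTiter-Glo luminescence after 30 min RT; ATP decrease taken as cytotoxicity; AC50 via Hill equation; tetraoctylammonium bromide positive control.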

[17] = Cell Viability - LYMP2-022 (AID 987); conditions: LYMP2-022 lymphoblastoid cell viability; series mostly up to 92.2 µM; further: nearly all actives have a fitted effect of over 55% in size; further: potency means the concentration at half of the fitted maximal effect
How it was run: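 Luminescent ATP read-out (CellTiter-Glo, 30 min, RT) after 24 hr, 37 C compound exposure of 2500 human lymphoblastoid cells/well in complete medium. Cytotoxicity taken as concentration-dependent ATP loss; AC50 from standard Hill equation.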

[18] = Cell Viability - LYMP2-024 (AID 988); conditions: LYMP2-024 lymphoblastoid cell viability; series mostly up to 92.2 µM; further: nearly all actives have a fitted effect of over 60% in size; further: potency means the concentration at half of the fitted maximal effect
How it was run: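 ATP-based luminescence (CellTiter-Glo, 30 min RT) after 24 h compound exposure at 37 C of 2500 lymphoblastoid cells/well; decrease in ATP taken as cytotoxicity. qHTS concentration-response fitted to standard Hill equation for AC50.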

[19] = Cell Viability - LYMP1-002 - Assay at 24 hr (AID 993); conditions: LYMP1-002 lymphoblastoid cells viability; series mostly up to 92.2 µM; further: potency means the concentration at half of the fitted maximal effect
How it was run: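 CellTiter-Glo luminescence (intracellular ATP) after 24 h compound exposure, 37 C, in LYMP1-002 human lymphoblastoid cells; decreased ATP taken as cytotoxicity. AC50 from standard Hill fit of concentration-response curves.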

[20] = qHTS assay for small molecule disruptors of the mitochondrial membrane potential - 5 hr assay (AID 651755; calls by dose curve; further: nearly all actives have a fitted effect of over 40% in size; further: potency means the concentration at half of the fitted maximal effect); conditions: JC-1-type ratio dye; series mostly up to 92.2 µM
How it was run: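 Seed HepG2 overnight, add compound, incubate 5 hr at 37C and 5% CO2, stain 30 min with Mito-MPS, then measure monomer (490/535 nm) and aggregate (540/590 nm) fluorescence.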

Measured: Potency

Sequence of Cytochrome P450 3A4 (Homo sapiens) (P08684 whole entry, looked up): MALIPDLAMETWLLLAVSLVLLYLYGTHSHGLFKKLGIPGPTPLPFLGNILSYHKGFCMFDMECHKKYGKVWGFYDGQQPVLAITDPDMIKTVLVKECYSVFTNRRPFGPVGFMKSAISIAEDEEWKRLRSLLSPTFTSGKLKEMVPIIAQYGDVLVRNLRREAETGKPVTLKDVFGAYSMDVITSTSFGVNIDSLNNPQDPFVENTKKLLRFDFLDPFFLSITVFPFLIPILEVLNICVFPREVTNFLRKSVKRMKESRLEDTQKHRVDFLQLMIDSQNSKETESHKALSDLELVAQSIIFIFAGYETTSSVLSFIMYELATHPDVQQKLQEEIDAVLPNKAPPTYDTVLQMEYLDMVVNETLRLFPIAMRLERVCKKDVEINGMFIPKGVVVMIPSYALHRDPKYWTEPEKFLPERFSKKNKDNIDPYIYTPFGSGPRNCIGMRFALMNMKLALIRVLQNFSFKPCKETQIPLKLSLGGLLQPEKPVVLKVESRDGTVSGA

c1ccc2cc3c(cc2c1)-c1cccc2cccc-3c12
inactive: [1] > 92 µM | [2] | [3] | [4] | [5] | [6] | [7] | [8] | [9] | [10] | [11] | [12] | [13] | [14] | [15] | [16] | [17] | [18] | [19]
active: [20] 6.68 µM

O=[N+]([O-])c1ccccc1Cl
inactive: [1] > 92 µM

Clc1ccc(C(c2ccc(Cl)cc2)C(Cl)Cl)cc1
inactive: [2] | [3] | [6] | [7] | [8] | [9] | [10] | [11] | [12] | [13] | [14] | [15] | [16] | [17] | [18]
active: [20] 66.8 µM

N#CSCSC#N
inactive: [2] | [20]
active: [1] 50.3 µM | [3] 5.01 µM | [4] 39.8 µM | [5] 25.1 µM | [6] 5.01 µM | [7] 5.01 µM | [8] 6.31 µM | [9] 5.01 µM | [10] 10 µM | [11] 10 µM | [12] 12.6 µM | [13] 6.31 µM | [14] 3.98 µM | [15] 5.01 µM | [16] 5.01 µM | [17] 5.01 µM | [18] 3.98 µM | [19] 12.6 µM

COP(=O)(OC)O/C(=C\Cl)c1cc(Cl)c(Cl)cc1Cl
active: [15] 50.1 µM
inactive: [1] > 92 µM | [2] | [3] | [4] | [5] | [7] | [8] | [10] | [11] | [12] | [16] | [19]

O=[N+]([O-])C(Br)Br
inactive: [2] | [4] | [5] | [19] | [20]
active: [3] 7.94 µM | [6] 25.1 µM | [7] 12.6 µM | [8] 12.6 µM | [9] 10 µM | [10] 20 µM | [11] 10 µM | [12] 20 µM | [13] 10 µM | [14] 7.94 µM | [15] 12.6 µM | [16] 12.6 µM | [17] 12.6 µM | [18] 7.94 µM

Oc1c(Cl)cc(Cl)cc1Cl
inactive: [1] > 92 µM

FC(F)(F)c1ccc(Cl)cc1
inactive: [1] > 92 µM | [2] | [3] | [4] | [5] | [6] | [7] | [8] | [9] | [10] | [11] | [12] | [13] | [14] | [15] | [16] | [17] | [18] | [19] | [20]

Cc1ccc2ccccc2c1C
inactive: [1] > 92 µM

O=[N+]([O-])c1cc(C(F)(F)F)cc([N+](=O)[O-])c1Cl
active: [3] 25.1 µM | [7] 31.6 µM | [8] 39.8 µM | [9] 31.6 µM | [10] 50.1 µM | [11] 31.6 µM | [13] 39.8 µM | [14] 31.6 µM | [15] 31.6 µM | [16] 31.6 µM | [17] 31.6 µM | [18] 31.6 µM
inactive: [1] > 92 µM | [2] | [4] | [5] | [6] | [19] | [20]

Cc1ccc(O)cc1C
inactive: [1] > 92 µM

CN(C)c1ccc(N=O)cc1
active: [3] 0.631 µM | [4] 10 µM | [5] 3.98 µM | [6] 0.794 µM | [7] 1 µM | [8] 2 µM | [9] 0.794 µM | [10] 2.51 µM | [11] 2.51 µM | [12] 2 µM | [13] 0.794 µM | [14] 0.631 µM | [15] 0.631 µM | [16] 1.26 µM | [17] 0.631 µM | [18] 0.501 µM | [19] 3.98 µM
inactive: [2]

[Cd+2].[Cl-].[Cl-]
inactive: [20]
active: [13] 39.8 µM | [14] 50.1 µM | [17] 39.8 µM

OC(c1ccc(Cl)cc1)(c1ccc(Cl)cc1)C(Cl)(Cl)Cl
inactive: [2] | [3] | [4] | [5] | [6] | [7] | [8] | [9] | [10] | [11] | [12] | [13] | [14] | [15] | [16] | [17] | [18] | [19] | [20]

C#CCO
inactive: [1] > 92 µM | [2] | [3] | [4] | [5] | [6] | [7] | [8] | [9] | [10] | [11] | [12] | [13] | [14] | [15] | [16] | [17] | [18] | [19]
